Consider 3 molecules from PubChem BioAssay (NCATS).

Values without a mark were called inactive. Results filed as inconclusive are left out. The source made the active and inactive calls. Calls come from the whole dose curve; as a rule, active = well fitted curve in the direction sought with a large enough effect; inconclusive = small, poorly fitted or top-dose-only effect, or another doubt; inactive = no such curve, though single readings can be large; an effect the other way counts as inactive or inconclusive.

In assay [1] the target is Cytochrome P450 2D6 (Homo sapiens) (UniProt P10635). As to the kind of experiment: qHTS Assay for Inhibitors and Substrates of Cytochrome P450 2D6 (AID 891).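 Note: luciferin methyl ether substrate demethylated by CYP2D6 with NADPH regeneration; % is set by controls: 0 for no effect and ±100 for the full control effect; nearly all actives have a fitted effect of over 60% in size.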 In short, it runs like this:
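Luminescent read-out of luciferin formed by 5 nM human CYP2D6 demethylating 30 uM Luciferin-ME EGE (Km level) over 60 min at room temperature after NADPH regeneration addition. Data normalized to full inhibition by 1.43 uM quinidine.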
(In qHTS, concentration-response curves come from the screen itself.)

Assay [2] concerns the target Pyruvate kinase PKM (Homo sapiens) (UniProt P14618). As to the kind of experiment: qHTS Assay for Inhibitors of Human Muscle Pyruvate Kinase (AID 958). The following applies: purified human PKM enzyme activity. Here is the method:
NIH Molecular Libraries Screening Centers Network [MLSCN]
NIH Chemical Genomics Center [NCGC]
Wael M. Rabeh, Lyudmila Nedyalkova and Hee-Wan Park [Structural Genomics Consortium, 100 College St. Toronto, Ontario, Canada]
Human pyruvate kinase muscle 2 enzyme was supplied as a highly purified (>95% pure) preparation by the Structural Genomics Consortium in Toronto (Ontario, Canada) and was assayed for its ability to generate ATP from ADP using phosphoenolpyruvate (PEP) as a substrate. ATP generation was detected in a coupled reaction by luciferase-mediated luminescence, an ATP-dependent process. Pyruvate kinase substrates, PEP and ADP, were present in the assay at Km and approximately […]-fold below Km respectively. The enzyme was assayed at an intermediate level of activity to screen for inhibitors and activators.
NCGC Assay Protocol Summary:
Three uL of substrate mix (final concentration, 50 mM imidazole pH 7.2, 50 mM KCl, 7 mM MgCl2, 0.5 mM PEP, 0.1 mM ADP, 0.01% Tween 20, 0.05% BSA) was dispensed into 1536 well plates. 23 nL of compound were delivered by a pin tool and 1 uL of enzyme mix (final concentration, 0.1 nM pyruvate kinase, 50 mM imidazole pH 7.2, 0.05% BSA) was added. […] Two uL of detection and kinase stop mix (PKLight, Cambrex) was added, the plates centrifuged, and luminescence read by a ViewLux (Perkin Elmer) at 5 second exposure/plate. […]

Assay [3] is described as follows: Confirmation and Secondary Assay for Modulators of Hemoglobin Beta Chain Splicing at IVS2 654 locus (AID 910).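 Note: HeLa cells stably carrying EGFP split by mutant beta-globin IVS2-654 intron; % of control where 0% means no effect.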 In short, it runs like this: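 HeLa cells stably expressing EGFP interrupted by β-globin IVS2-654 intron, seeded overnight in Opti-MEM/2% FCS, then treated 2 days at 37 °C. Restored splicing read as total peak GFP intensity per well by laser scanning cytometry (488 nm excitation, 500–520 nm emission); 500 nM antisense PNA as control.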

The nature of assay [4]: Confirmation and Secondary Assay for Modulators of Hemoglobin Beta Chain Splicing at IVS2 705 locus (AID 930).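 Note: HeLa cells stably expressing the EGFP-705 splicing reporter; GFP fluorescence per well restored by corrected splicing of the IVS2-705 intron in EGFP; series mostly up to about 46 µM; % of control where 0% means no effect.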 In short, it runs like this:
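Stable HeLa line with EGFP disrupted by mutant beta-globin intron 2 (705). Overnight attachment, then 2 days of compound at 37C, 5% CO2. Signal: peak GFP intensity summed over objects 5-250 µm.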

Assay [5] addresses Rap guanine nucleotide exchange factor 3 (Homo sapiens) (UniProt O95398). The assay is described as follows: Confirmatory qHTS for antagonist of cAMP-regulated guanine nucleotide exchange factor 3 (EPAC1) (AID 1645880).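 Note: plate controls were DMSO only for no effect and full effect of the ATA control for full effect; nearly all actives have a fitted effect of over 55% in size.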 In short, it runs like this: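 Released BODIPY-GDP fluoresces less than Rap1-bound BODIPY-GDP; the signal is followed at 480/540 nm at 5-min intervals over 30 min, after 5 min at room temperature. Reactions contain 100 nM EPAC1, 250 nM RAP1B-BODIPY-GDP and 50 uM GDP; results are normalized to ATA and DMSO.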

The target is the same in assay [6]. The assay is described as follows: Confirmatory qHTS for agonist of cAMP-regulated guanine nucleotide exchange factor 3 (EPAC1) (AID 1645881).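 Note: EPAC1 catalysed release of BODIPY-GDP from Rap1B seen as fluorescence loss; 100% = effect of cAMP agonist control; nearly all actives have a fitted effect of over 75% in size.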
The target in assay [7] is Rap guanine nucleotide exchange factor 4 (Homo sapiens) (UniProt Q8WZA2). The assay is described as follows: Confirmatory qHTS for agonist of cAMP-regulated guanine nucleotide exchange factor 4 (EPAC2) (AID 1645884).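 Note: nucleotide exchange releases bodipy-GDP from Rap1 and this lowers its fluorescence; % is set by controls: 0 for no effect and ±100 for the full control effect; nearly all actives have a fitted effect of over 65% in size.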
Chain of Rap guanine nucleotide exchange factor 4 (Homo sapiens) (Q8WZA2 whole entry, looked up): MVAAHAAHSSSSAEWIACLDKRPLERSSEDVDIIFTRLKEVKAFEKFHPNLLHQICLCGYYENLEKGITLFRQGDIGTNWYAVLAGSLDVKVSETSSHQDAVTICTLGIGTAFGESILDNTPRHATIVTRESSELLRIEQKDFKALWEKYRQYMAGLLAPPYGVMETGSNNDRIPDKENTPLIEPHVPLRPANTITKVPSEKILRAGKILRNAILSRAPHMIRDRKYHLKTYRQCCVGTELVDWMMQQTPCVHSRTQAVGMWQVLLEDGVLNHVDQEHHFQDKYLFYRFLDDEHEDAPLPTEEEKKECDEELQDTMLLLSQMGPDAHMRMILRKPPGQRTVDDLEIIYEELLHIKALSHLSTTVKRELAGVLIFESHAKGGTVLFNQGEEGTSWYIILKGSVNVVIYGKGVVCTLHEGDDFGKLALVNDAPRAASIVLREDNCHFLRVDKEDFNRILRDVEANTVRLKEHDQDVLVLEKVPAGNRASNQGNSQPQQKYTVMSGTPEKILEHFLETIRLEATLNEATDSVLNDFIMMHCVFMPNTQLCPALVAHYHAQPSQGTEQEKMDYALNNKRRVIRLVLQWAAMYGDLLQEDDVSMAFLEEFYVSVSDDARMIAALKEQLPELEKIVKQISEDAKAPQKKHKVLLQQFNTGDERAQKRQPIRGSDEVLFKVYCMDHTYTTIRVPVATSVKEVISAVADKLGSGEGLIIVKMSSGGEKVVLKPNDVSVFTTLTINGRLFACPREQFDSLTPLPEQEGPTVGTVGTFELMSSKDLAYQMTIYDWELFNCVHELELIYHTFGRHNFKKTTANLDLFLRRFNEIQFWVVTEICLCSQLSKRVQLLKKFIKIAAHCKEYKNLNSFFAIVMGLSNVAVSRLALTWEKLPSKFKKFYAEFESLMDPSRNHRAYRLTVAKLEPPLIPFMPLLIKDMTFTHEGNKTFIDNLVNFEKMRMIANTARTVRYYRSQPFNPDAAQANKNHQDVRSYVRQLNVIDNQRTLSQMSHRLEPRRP
The target is the same in assay [8]. The assay is described as follows: Confirmatory qHTS for antagonist of cAMP-regulated guanine nucleotide exchange factor 4 (EPAC2) (AID 1645885). Note: % is set by controls: 0 for no effect and ±100 for the full control effect; nearly all actives have a fitted effect of over 25% in size.
For assay [9], the target named is Rap guanine nucleotide exchange factor 3 (Homo sapiens) (UniProt O95398). The assay is described as follows: Counterscreen qHTS for antagonist of cAMP-regulated guanine nucleotide exchange factor 3 (EPAC1) (AID 1645888). Note: % of control where 0% means no effect. In short, it runs like this:
(§1)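 Rap1B–BODIPY-GDP (250 nM) with 50 uM GDP; compounds pin-transferred to 9.74 nM–152 uM final (activator) or from 7.32 nM upwards (inhibitor). Fluorescence Ex/Em 480/540 nm read at 5 and 30 min, then after adding cAMP or buffer, at room temperature.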
In general terms: A counterscreen serves to expose hits that act by an unwanted route or on another target.

For assay [10] the target is unchanged. The assay is described as follows: Counterscreen qHTS for agonist of cAMP-regulated guanine nucleotide exchange factor 3 (EPAC1) (AID 1645889). Note: % of control where 0% means no effect; nearly all actives have a fitted effect of over 40% in size. In short, it runs like this:
as §1

Chain of Rap guanine nucleotide exchange factor 3 (Homo sapiens) (O95398 whole entry, looked up): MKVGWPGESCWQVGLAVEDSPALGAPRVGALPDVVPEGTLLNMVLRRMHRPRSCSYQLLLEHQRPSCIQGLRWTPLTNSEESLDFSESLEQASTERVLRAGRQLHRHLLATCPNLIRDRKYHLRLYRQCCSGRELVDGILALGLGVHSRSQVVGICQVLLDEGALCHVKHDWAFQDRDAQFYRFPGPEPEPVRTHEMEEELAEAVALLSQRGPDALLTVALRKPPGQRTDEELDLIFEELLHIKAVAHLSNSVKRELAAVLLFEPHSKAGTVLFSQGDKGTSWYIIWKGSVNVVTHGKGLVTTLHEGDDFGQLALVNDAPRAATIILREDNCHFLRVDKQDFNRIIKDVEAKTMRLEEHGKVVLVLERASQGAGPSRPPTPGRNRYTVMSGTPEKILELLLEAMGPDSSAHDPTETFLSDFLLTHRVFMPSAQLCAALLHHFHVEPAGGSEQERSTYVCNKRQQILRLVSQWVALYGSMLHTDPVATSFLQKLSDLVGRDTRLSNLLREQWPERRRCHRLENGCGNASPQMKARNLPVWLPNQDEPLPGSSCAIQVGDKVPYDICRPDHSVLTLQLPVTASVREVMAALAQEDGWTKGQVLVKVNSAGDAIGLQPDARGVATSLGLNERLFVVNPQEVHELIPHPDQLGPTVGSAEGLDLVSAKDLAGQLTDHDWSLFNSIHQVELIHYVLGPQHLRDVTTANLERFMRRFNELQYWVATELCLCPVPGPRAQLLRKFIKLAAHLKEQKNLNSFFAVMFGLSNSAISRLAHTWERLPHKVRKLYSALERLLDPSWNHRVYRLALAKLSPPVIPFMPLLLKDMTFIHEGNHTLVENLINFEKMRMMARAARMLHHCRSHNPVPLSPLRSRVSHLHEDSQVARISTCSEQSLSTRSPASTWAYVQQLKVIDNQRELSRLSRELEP
Chain of Cytochrome P450 2D6 (Homo sapiens) (P10635 whole entry, looked up): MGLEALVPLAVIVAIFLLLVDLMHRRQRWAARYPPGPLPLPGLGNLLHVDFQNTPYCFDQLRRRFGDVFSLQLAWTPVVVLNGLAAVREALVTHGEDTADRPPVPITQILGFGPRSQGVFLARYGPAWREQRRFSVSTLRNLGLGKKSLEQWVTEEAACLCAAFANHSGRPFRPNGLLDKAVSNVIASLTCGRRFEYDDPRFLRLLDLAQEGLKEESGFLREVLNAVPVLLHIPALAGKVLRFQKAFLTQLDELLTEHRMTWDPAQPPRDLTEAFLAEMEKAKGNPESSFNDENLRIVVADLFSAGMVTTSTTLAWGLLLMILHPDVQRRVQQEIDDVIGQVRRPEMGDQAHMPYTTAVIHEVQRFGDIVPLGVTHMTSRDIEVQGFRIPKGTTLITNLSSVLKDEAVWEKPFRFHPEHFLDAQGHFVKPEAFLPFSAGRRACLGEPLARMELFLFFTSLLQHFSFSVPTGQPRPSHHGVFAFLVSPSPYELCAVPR
Chain of Pyruvate kinase PKM (Homo sapiens) (P14618 whole entry, looked up): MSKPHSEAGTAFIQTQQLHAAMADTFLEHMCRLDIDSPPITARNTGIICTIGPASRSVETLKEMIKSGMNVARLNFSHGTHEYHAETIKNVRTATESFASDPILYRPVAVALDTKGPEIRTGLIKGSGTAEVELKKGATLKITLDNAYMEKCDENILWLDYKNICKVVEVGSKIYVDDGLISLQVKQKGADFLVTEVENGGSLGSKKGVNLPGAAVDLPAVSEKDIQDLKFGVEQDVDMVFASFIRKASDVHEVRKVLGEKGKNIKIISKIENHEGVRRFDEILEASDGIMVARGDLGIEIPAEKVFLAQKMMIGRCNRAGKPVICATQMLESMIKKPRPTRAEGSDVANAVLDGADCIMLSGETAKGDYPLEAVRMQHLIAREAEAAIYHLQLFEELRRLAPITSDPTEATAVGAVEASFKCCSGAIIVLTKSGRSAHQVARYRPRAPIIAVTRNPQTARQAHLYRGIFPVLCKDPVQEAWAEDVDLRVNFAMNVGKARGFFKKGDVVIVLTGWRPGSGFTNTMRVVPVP

Regarding `N=C1Sc2ccccc2C2=NCCCN12`, the Potency result in assay [1] was “inactive”. The Potency in [2] is 7.94 µM (active).
Turning to `CN1C(=O)CCC1c1cccnc1` (stereo not given), the result in assay [3] and in assay [4] was inactive.
With `CN1C2CC(OC(=O)C(CO)c3ccccc3)CC1C1OC12` (stereo not given), in [5], the Potency entry was “inactive”. The molecule was classed as inactive in assay [6] and in [9]. Further, the activation in assay [7] was 2.48% [at 17.1 µM]; in assay [10], 0.0134% [at 30.8 µM]. The activity change, negative = inhibition in assay [8] was -4.32% [at 12.7 µM].
